Data: ChEMBL document CHEMBL3988442, “University of Dundee, Small-Polar-MMV Screening Library” (2021)
Screen size: about 48,000 compounds; about 13,000 (27%) showed an effect of 50% or more. This is one part of the list.

System: Wolbachia pipientis
Experiment: Anti-Wolbachia Cell-Based Screen
Assay type: functional
Parameters: scale not given: in the data most compounds retested in dose-response had high values
Details: 5 µM

Row | Compound | Percent Effect
1 | O=C(CC1CCCO1)NCc1ccc(Br)cc1F (centres undefined) | 3.91%
2 | Cc1ccc(CN2CCN(c3nc4c(s3)c(C)nn4C)C(C)C2=O)cc1 (centres undefined) | -1.858%
3 | O=C(c1ccc[nH]1)N1CCc2nnc(Cn3cccc3)n2CC1 | 104.6%
4 | COc1cccc2cc(CNCc3ccnc(N4CCCCC4)c3)oc12 | 98.43%
5 | CCc1nc(CNC(=O)Nc2ccc(C(=O)NC)cc2C)cs1 | -1.988%
6 | CN(C)C(=O)c1cccnc1N1CCOC(c2ccc(Cl)cc2)C1 (centres undefined) | 7.498%
7 | CC(=O)N[C@@H]1CN(C(=O)c2ccoc2)C[C@H]1c1ccc(C)cc1 | 0.232%
8 | CN1Cc2ccccc2N(CC(O)C(F)(F)F)CCC1=O (centres undefined) | 95.04%
9 | COc1cccc(-n2cc(-c3ccnc(NC(CO)C(C)C)n3)cn2)c1 (centres undefined) | 8.395%
10 | Cc1cc(CN2CCC(CNC(=O)Cc3ccc(F)cc3)C2)[nH]n1 (centres undefined) | 4.609%
11 | CCC[C@H]1CN(S(=O)(=O)c2cc(C)ccc2F)C[C@@H]1N | -6.271%
12 | COc1cccc2c(=O)n(CCN3CCNCC3)cnc12 | 4.244%
13 | CCS(=O)(=O)N1C[C@H]2CN(Cc3cccnc3)C(=O)[C@H]2C1.O=C(O)C(F)(F)F | -7.035%
14 | CC(C)(C)c1nnc(CN2CCCC(c3cc(C(N)=O)[nH]n3)C2)o1 (centres undefined) | 1.877%
15 | Cc1nccn1-c1cc(CNC(=O)CCC2CCCO2)ccn1 (centres undefined) | 10.65%
16 | CC(C)Oc1ncc(C(=O)N2CCc3ccc(O)cc3C2)cc1Cl | -26.56%
17 | CC(=O)c1ccc(N2CCCC(CO)(CCc3ccccc3)C2)nc1 (centres undefined) | 11.39%
18 | Cc1cnc(C(=O)N2C[C@@H]3CN(CC4CCCC4)CCO[C@@H]3C2)cn1.O=C(O)C(F)(F)F | -8.351%
19 | COC[C@H]1CNC(=O)[C@@H]2CCN(Cc3cccc(C)n3)CC[C@H]12 | -1.462%
20 | COc1ccccc1[C@@H]1CN(C(=O)Cc2csc(C)n2)C[C@H]1C(=O)O | 12.9%
21 | O=C(c1cc(Cl)ccc1F)N1CCCC1Cn1cccn1 (centres undefined) | 101.1%
22 | Cc1nc(-c2ccc(NCCc3ccc(O)cc3)nc2)[nH]c(=O)c1C | -6.931%
23 | CN(C)Cc1nnc(C2CCCN(c3nc(C(N)=O)cs3)C2)n1C (centres undefined) | 10.64%
24 | CCC(C)(N)c1nc(=O)c(C)c(C)[nH]1 (centres undefined) | -33.14%
25 | c1ccc2c(c1)OCCCC2NCc1nnc2n1CCCCC2 (centres undefined) | -26%
26 | CN(CCO)Cc1nnc(C2CCN(C[C@H]3[C@@H]4CNC[C@@H]43)CC2)n1C | -4.687%
27 | O=C(Cc1ccon1)Nc1cncc(Br)c1O | -6.673%

Row | Compound | Percent Effect
28 | Cc1nccn1C1CCCN(C(=O)c2cccc(S(C)(=O)=O)c2)C1 (centres undefined) | 94.78%
29 | CN(Cc1ccsc1)C(=O)Cn1c(CS(C)(=O)=O)nc2ccccc21 | 150.1%
30 | CCC(CC)NC(=O)CN1CCSCC1 | 2.417%
31 | CC(C)c1nc(CNc2nccc(CCC(F)(F)F)n2)cs1 | -5.11%
32 | CCc1ccc(C(=O)Nc2ccc3c(c2)N(C)CCN(C)C3)o1 | 68.84%
33 | Cc1cc(C)c(C(=O)N[C@H](C(N)=O)c2ccccc2)c(=O)[nH]1 | 4.18%
34 | O=C(c1cscn1)N1CCc2ncnc(-c3ccncc3)c2CC1 | 110.3%
35 | CC1COc2ccccc2N1C(=O)CCc1cscn1 (centres undefined) | -5.764%
36 | Cc1cccnc1NCCNC(=O)[C@H]1CNC[C@@H](C(=O)N2CCCC2)C1 | 2.912%
37 | CCC(NC(=O)C(C)(C)C)c1ccccc1C (centres undefined) | 109.5%
38 | O=C(NCc1cccs1)C1CCN(c2cc(-n3ccnc3)ncn2)CC1 | -1.807%
39 | CCN(C(=O)CN1CCCC1c1ccc(OC)cc1)c1ccccc1 (centres undefined) | 3.138%
40 | Cc1nn2c(N3CCC(O)CC3)cc(-c3ccccc3)nc2c1C | 1.799%
41 | CN1CCN(Cc2cn3c(n2)CN(Cc2cccc(F)c2)CC3)CC1.O=C(O)C(F)(F)F.O=C(O)C(F)(F)F.O=C(O)C(F)(F)F | 118.6%
42 | COCCN(CCOC)C(=O)c1cc(F)cc2[nH]cnc12 | 18.56%
43 | CC(NC(=O)NCc1cccs1)c1ccc2c(c1)CCC(=O)N2 (centres undefined) | 122.7%
44 | CCNC(=O)CNC(=O)Nc1cccc(Cl)c1SC(F)F | -15.46%
45 | CCCNC(=O)N1CCc2ccc(S(=O)(=O)N3CCN(C)CC3)cc2C1 | -8.252%
46 | O=C(Cc1ccsc1)N1CCN(CC2CC2)c2ncccc2C1.O=C(O)C(F)(F)F | -24.66%
47 | C[S+]([O-])c1nncn1CCc1ccccc1 (centres undefined) | -4.603%
48 | CN1CCC(n2nc(Cc3cccs3)nc2-c2ccncc2)CC1 | -23.96%
49 | CN(Cc1ccc(C#N)cc1)Cc1noc(C(C)(C)C)n1 | 1.419%
50 | Cc1nc(CCN)cc(N2CCCN(C(=O)c3ccco3)CC2)n1 | -5.504%
51 | COCCN(C)C(=O)c1ccc(OC)cc1O | -1.632%
52 | CCNC(=O)CC1CC2(CCN(C(C)=O)CC2)c2cc(F)ccc21 (centres undefined) | -4.484%
53 | CC(=O)N1CCN(CCNS(=O)(=O)c2c(F)cccc2F)CC1 | 115.2%
54 | CCN(CC(C)C#N)C(=O)CNc1ccc(F)c(C)c1 (centres undefined) | 98.55%
